Test results from PubChem BioAssay (NCI).
Compounds without any hit were thinned out: in the full panel of roughly 79,000, 15% have a hit. The source made the active and inactive calls. No stated cut-off is given here; in the data, active means growth inhibition above about 70%; inactive means the rest.

Experiments:
[1] = NCI Yeast Anticancer Drug Screen. Data for the rad52 strain (AID 147);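 further: 0% = growth of vehicle-treated control cultures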; details: S. cerevisiae rad52 mutant growth inhibition, active compounds read high
In short: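 Genetically altered yeast (DNA damage repair defect) treated with compound; inhibition calculated relative to vehicle.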

[2] = NCI Yeast Anticancer Drug Screen. Data for the wt1 strain (AID 149);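 further: 0% = growth of vehicle-treated wt1 cultures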; details: S. cerevisiae wt1 strain (SPY 50644) growth inhibition, active compounds read high
In short: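 Growth inhibition read against vehicle controls after compound exposure of the wt1 yeast strain.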

[3] = NCI Yeast Anticancer Drug Screen. Data for the rad50EPP+ strain (AID 151);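 further: 0% = growth of vehicle-treated control cultures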; details: S. cerevisiae rad50 mutant strain, active compounds read high
In short: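 Strain rad50EPP+; compound exposure; % growth inhibition vs vehicle.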

[4] = NCI Yeast Anticancer Drug Screen. Data for the mgt1 strain (AID 153); details: S. cerevisiae mgt1 mutant growth inhibition, active compounds read high
In short: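 Read-out: yeast growth inhibition vs vehicle control. Strain mgt1, drawn from a panel altered in DNA damage repair or cell cycle control.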

[5] = NCI Yeast Anticancer Drug Screen. Data for the rad50 strain (AID 155);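 further: 0% = growth of vehicle-only cultures of the same strain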; details: S. cerevisiae rad50 strain growth inhibition, active compounds read high
In short: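 Readout: growth inhibition relative to vehicle-treated cultures. Compound exposure was carried out in a genetically defined yeast strain deficient in DNA damage repair.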

[6] = NCI Yeast Anticancer Drug Screen. Data for the mec2-1 strain (AID 157); details: S. cerevisiae mec2-1 strain, active compounds read high
In short: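 Cells of the genetically defined mec2-1 yeast strain are incubated with test compound. Inhibition of growth is calculated against vehicle-treated controls.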

[7] = NCI Yeast Anticancer Drug Screen. Data for the rad14 strain (AID 159);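 further: 0% = growth of vehicle-treated control cultures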; details: S. cerevisiae rad14 strain growth inhibition, active compounds read high
In short: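 Growth inhibition vs vehicle controls; genetically altered yeast strain (DNA damage repair defect) treated with test compounds.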

[8] = NCI Yeast Anticancer Drug Screen. Data for the sgs1 mgt1 strain (AID 161);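 further: 0% = growth of cultures given vehicle only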; details: S. cerevisiae sgs1 mgt1 strain, active compounds read high
In short: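 Genetically altered yeast, compound exposure, growth inhibition relative to vehicle.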

[9] = NCI Yeast Anticancer Drug Screen. Data for the CLN2oe strain (AID 163);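 further: 0% = growth of vehicle-only control cultures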; details: S. cerevisiae CLN2oe strain, active compounds read high
In short: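 Strain altered in cell-cycle control, incubated with compound; growth compared to solvent-treated controls.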

[10] = NCI Yeast Anticancer Drug Screen. Data for the cln2 rad14 strain (AID 165);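 further: 0% = growth equal to vehicle treated cultures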; details: S. cerevisiae cln2 rad14 strain, active compounds read high
In short: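 The screen exposed genetically defined yeast (cln2 rad14) to test compounds and scored growth inhibition relative to vehicle-treated controls.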

[11] = NCI Yeast Anticancer Drug Screen. Data for the bub3 strain (AID 167); details: S. cerevisiae bub3 mutant strain, active compounds read high
In short: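 Readout: yeast growth inhibition, expressed relative to vehicle-only wells. The test organism is a mutant strain from a panel with lesions in DNA repair or checkpoint genes.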

[12] = NCI Yeast Anticancer Drug Screen. Data for the wt2 strain (AID 169);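 further: 0% = growth of vehicle-treated yeast cultures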; details: S. cerevisiae wt2 strain growth inhibition, active compounds read high
In short: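 Steps: yeast strain treated with compound; growth recorded; inhibition calculated relative to cultures given vehicle alone.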

[13] = NCI Yeast Anticancer Drug Screen. Data for the mlh1 strain (AID 171);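 further: 0% = growth of vehicle-treated control cultures of the same strain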; details: S. cerevisiae mlh1 strain growth inhibition, active compounds read high
In short: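 Yeast screen: mutant strain plus compound, growth scored against vehicle control wells.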

[14] = NCI Yeast Anticancer Drug Screen. Data for the sgs1 strain (AID 173);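 further: 0% = growth of vehicle-only control cultures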; details: S. cerevisiae sgs1 mutant, active compounds read high
In short: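 Inhibition of yeast growth served as the measure. The mutant strain was treated with each compound, and growth was normalised to cultures receiving vehicle alone.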

[15] = NCI Yeast Anticancer Drug Screen. Data for the mlh1 rad18 strain (AID 175); details: S. cerevisiae mlh1 rad18 strain growth inhibition, active compounds read high
In short: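 Compound-treated yeast growth, normalised to vehicle controls. Strain bears defined DNA repair mutations.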

[16] = NCI Yeast Anticancer Drug Screen. Data for the rad18 strain (AID 177); details: S. cerevisiae rad18 mutant growth inhibition, active compounds read high
In short: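 Inhibition values reflect reduced yeast growth compared with vehicle-treated controls, using a strain engineered with a DNA damage repair defect.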

[17] = at 5.0 µM (retest, dose inferred, filed as 0.5)
[18] = at 50.0 µM (retest, dose inferred, filed as 5.0)

Measured: growth inhibition

CCOC(=O)c1[nH]cc(C)c1-c1cccn1-c1ccc(Cl)cc1[N+](=O)[O-]
active: [1]; at 100.0 µM 89% | [2]; at 100.0 µM 80% | [4]; at 100.0 µM 96% | [5]; at 100.0 µM 90% | [6]; at 100.0 µM 85% | [7]; at 100.0 µM 90% | [8]; [18] 87% | [9]; at 100.0 µM 92% | [11]; at 100.0 µM 91% | [12]; at 33.0 µM 84% | [12]; at 100.0 µM 93% | [13]; at 100.0 µM 96% | [14]; at 100.0 µM 95% | [16]; at 100.0 µM 89%
inactive: [1]; at 1.2 µM 13% | [1]; at 3.7 µM 19% | [1]; at 11.0 µM 27% | [1]; at 33.0 µM 25% | [2]; at 1.2 µM 16% | [2]; at 3.7 µM 6% | [2]; at 11.0 µM 16% | [2]; at 33.0 µM 12% | [3]; at 1.2 µM 22% | [3]; at 3.7 µM 30% | [3]; at 11.0 µM 32% | [3]; at 33.0 µM 32% | [3]; at 100.0 µM 55% | [4]; at 1.2 µM 3% | [4]; at 3.7 µM 17% | [4]; at 11.0 µM 20% | [4]; at 33.0 µM 48% | [5]; at 1.2 µM 1% | [5]; at 3.7 µM 8% | [5]; [17] 13% | [5]; at 11.0 µM 14% | [5]; at 33.0 µM 19% | [5]; [18] 43% | [5]; at 50.0 µM 32.5% | [6]; at 1.2 µM 4% | [6]; at 3.7 µM 15% | [6]; [17] 3% | [6]; at 11.0 µM -7% | [6]; at 33.0 µM 14% | [6]; [18] 48% | [6]; at 50.0 µM 46.1% | [7]; at 1.2 µM 21% | [7]; at 3.7 µM 15% | [7]; at 11.0 µM 16% | [7]; at 33.0 µM 31% | [8]; [17] 8% | [8]; at 50.0 µM 64.1% | [9]; at 1.2 µM -7% | [9]; at 3.7 µM -16% | [9]; at 11.0 µM -4% | [9]; at 33.0 µM -5% | [10]; [17] 11% | [10]; [18] 67% | [10]; at 50.0 µM 21.3% | [11]; at 1.2 µM 15% | [11]; at 3.7 µM 13% | [11]; [17] 9% | [11]; at 11.0 µM 12% | [11]; at 33.0 µM 32% | [11]; [18] 68% | [11]; at 50.0 µM 28.8% | [12]; at 1.2 µM -20% | [12]; at 3.7 µM -23% | [12]; at 11.0 µM -17% | [13]; at 1.2 µM 17% | [13]; at 3.7 µM 22% | [13]; at 11.0 µM 27% | [13]; at 33.0 µM 55% | [14]; at 1.2 µM 17% | [14]; at 3.7 µM 22% | [14]; at 11.0 µM 21% | [14]; at 33.0 µM 49% | [15]; [17] 11% | [15]; [18] 65% | [15]; at 50.0 µM 39.7% | [16]; at 1.2 µM 23% | [16]; at 3.7 µM 6% | [16]; at 11.0 µM 7% | [16]; at 33.0 µM 25%

CN(C)CCNC(=O)c1cccc2c1Oc1c(cccc1[N+](=O)[O-])O2
inactive: [1]; at 1.2 µM -20% | [1]; at 3.7 µM -21% | [1]; at 11.0 µM -12% | [1]; at 33.0 µM 59% | [2]; at 1.2 µM -13% | [2]; at 3.7 µM -20% | [2]; at 11.0 µM -14% | [2]; at 33.0 µM -12% | [2]; at 100.0 µM 29% | [3]; at 1.2 µM 0% | [3]; at 3.7 µM 9% | [3]; at 11.0 µM 3% | [3]; at 33.0 µM 26% | [3]; at 100.0 µM 68% | [4]; at 1.2 µM 9% | [4]; at 3.7 µM 17% | [4]; at 11.0 µM 16% | [4]; at 33.0 µM 30% | [4]; at 100.0 µM 60% | [5]; at 1.2 µM 6% | [5]; at 3.7 µM 10% | [5]; [17] 29% | [5]; at 11.0 µM 24% | [5]; at 50.0 µM 32.6% | [6]; at 1.2 µM -12% | [6]; at 3.7 µM -23% | [6]; [17] -7% | [6]; at 11.0 µM -20% | [6]; at 33.0 µM -9% | [6]; [18] 16% | [6]; at 50.0 µM 7.85% | [6]; at 100.0 µM 56% | [7]; at 1.2 µM -12% | [7]; at 3.7 µM -12% | [7]; at 11.0 µM -10% | [7]; at 33.0 µM -8% | [7]; at 100.0 µM 40% | [8]; [17] 11% | [8]; [18] 16% | [8]; at 50.0 µM 11.5% | [9]; at 1.2 µM 24% | [9]; at 3.7 µM 12% | [9]; at 11.0 µM 20% | [9]; at 33.0 µM 6% | [9]; at 100.0 µM 58% | [10]; [17] 47% | [10]; [18] 38% | [10]; at 50.0 µM 14.4% | [11]; at 1.2 µM 25% | [11]; at 3.7 µM 31% | [11]; [17] 20% | [11]; at 11.0 µM 13% | [11]; at 33.0 µM 26% | [11]; [18] 29% | [11]; at 50.0 µM 0.95% | [12]; at 1.2 µM -37% | [12]; at 3.7 µM -27% | [12]; at 11.0 µM -40% | [12]; at 33.0 µM -37% | [12]; at 100.0 µM 26% | [13]; at 1.2 µM 15% | [13]; at 3.7 µM 13% | [13]; at 11.0 µM 18% | [13]; at 33.0 µM 38% | [14]; at 1.2 µM -10% | [14]; at 3.7 µM 2% | [14]; at 11.0 µM -1% | [14]; at 33.0 µM 2% | [14]; at 100.0 µM 48% | [15]; [17] 15% | [15]; [18] 29% | [15]; at 50.0 µM 18.4% | [16]; at 1.2 µM -3% | [16]; at 3.7 µM 0% | [16]; at 11.0 µM -5% | [16]; at 33.0 µM 13% | [16]; at 100.0 µM 69%
active: [1]; at 100.0 µM 93% | [5]; at 33.0 µM 76% | [5]; [18] 72% | [5]; at 100.0 µM 95% | [11]; at 100.0 µM 74% | [13]; at 100.0 µM 75%

CC(/C=C/c1ccccc1)=N\NC(N)=S
active: [1]; at 100.0 µM 72% | [5]; at 33.0 µM 93% | [5]; at 100.0 µM 97% | [8]; [18] 87% | [8]; at 50.0 µM 86.1% | [10]; at 50.0 µM 83% | [11]; at 50.0 µM 83.5%
inactive: [1]; at 1.2 µM 4% | [1]; at 3.7 µM 16% | [1]; at 11.0 µM 16% | [1]; at 33.0 µM 24% | [2]; at 1.2 µM -8% | [2]; at 3.7 µM -5% | [2]; at 11.0 µM 6% | [2]; at 33.0 µM 17% | [2]; at 100.0 µM 35% | [3]; at 1.2 µM -5% | [3]; at 3.7 µM 6% | [3]; at 11.0 µM 0% | [3]; at 33.0 µM -3% | [3]; at 100.0 µM 48% | [4]; at 1.2 µM 9% | [4]; at 3.7 µM 13% | [4]; at 11.0 µM 10% | [4]; at 33.0 µM 29% | [4]; at 100.0 µM 52% | [5]; at 1.2 µM 14% | [5]; at 3.7 µM 10% | [5]; [17] 24% | [5]; at 11.0 µM 7% | [5]; [18] 60% | [5]; at 50.0 µM 33.7% | [6]; at 1.2 µM -2% | [6]; at 3.7 µM 5% | [6]; [17] 15% | [6]; at 11.0 µM -6% | [6]; at 33.0 µM 4% | [6]; [18] 35% | [6]; at 50.0 µM 62.5% | [6]; at 100.0 µM 59% | [7]; at 1.2 µM -8% | [7]; at 3.7 µM 2% | [7]; at 11.0 µM -17% | [7]; at 33.0 µM -15% | [7]; at 100.0 µM 45% | [8]; [17] 58% | [9]; at 1.2 µM 7% | [9]; at 3.7 µM 20% | [9]; at 11.0 µM 16% | [9]; at 33.0 µM 25% | [9]; at 100.0 µM 46% | [10]; [17] -5% | [10]; [18] 15% | [11]; at 1.2 µM 9% | [11]; at 3.7 µM -8% | [11]; [17] 18% | [11]; at 11.0 µM -2% | [11]; at 33.0 µM -8% | [11]; [18] 44% | [11]; at 100.0 µM 13%
